According to PubChem BioAssay (NCATS):
Results filed as inconclusive are left out. The list shows a part of the results. Activity calls are given as the source filed them. Calls come from the whole dose curve; as a rule, active = well fitted curve in the direction sought with a large enough effect; inconclusive = small, poorly fitted or top-dose-only effect, or another doubt; inactive = no such curve, though single readings can be large; an effect the other way counts as inactive or inconclusive.

Tests used:
[1] = target: ATP-dependent DNA helicase Q1 (Homo sapiens) (UniProt P46063); assay: qHTS Validation Assay for Inhibitors of RecQ-Like Dna Helicase 1 (RECQ1) (AID 2353); note: potency is the fitted concentration of half-maximal effect
Method in brief: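 50 nM RECQ1T1 preincubated 15 min with compound in Tris pH 8.0 buffer with MgCl2, DTT, Tween-20 and 2.5 ug/ml poly(dI-dC); started with 200 nM TAMRA/BHQ-2 forked duplex and 2 mM ATP. Unwinding read as fluorescence (525/598 nm), two reads 2 h apart.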

[2] = Cytometric Cell-Based qHTS for Inhibitors of the mTORC1 Signaling Pathway in MEF (Tsc2-/-, p53-/-) Cells (AID 2660);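 note: percent of cells above a phospho-rpS6 to PI ratio cutoff in each well; series mostly up to about 38 µM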
Method in brief: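 Tsc2-/-, p53-/- MEFs (empty vector) exposed to compound 24 h at 37 C, fixed, stained with Alexa-488 anti-phospho-rpS6 Ser235/236 and propidium iodide. Acumen laser scanning; phospho-S6/PI ratio thresholded against 7.5 nM rapamycin, reported as % positive cells.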

[3] = High Content Imaging Cell-Based qHTS for Inhibitors of the mTORC1 Signaling Pathway in MEF (Tsc2-/-, p53-/-) Cells (AID 2666);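 note: percent of cells scored positive for phospho-rpS6 Ser235/236 immunostaining by imaging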
Method in brief: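 Phospho-rpS6 (Ser235/236) immunofluorescence, normalized and scored as % positive cells using rapamycin and DMSO controls, was read in empty-vector Tsc2-/-, p53-/- MEFs after 24 h compound exposure at 37 C; propidium iodide counted cells.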

[4] = High Content Imaging Cell-Based qHTS for Inhibitors of the mTORC1 Signaling Pathway in MEF Cells (AID 2667);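 note: Tsc2-/- p53-/- MEFs stably re-expressing wild-type Tsc2 exposed 24 h; series mostly up to about 38 µM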
Method in brief: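 WT MEFs (Tsc2-/-, p53-/- re-expressing Tsc2), in DMEM + 10% FBS, were treated with compound for 24 h at 37 C. Cells were then fixed and stained for phospho-rpS6 Ser235/236 with propidium iodide as cell count. Values are % positive cells, with thresholds set against rapamycin-treated cells.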

[5] = Cytometry Cell-Based qHTS for Inhibitors of the mTORC1 Signaling Pathway in MEF cells (AID 2668);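 note: Tsc2-/- p53-/- mouse embryonic fibroblasts stably re-expressing wild-type Tsc2; percent cells positive for phospho-rpS6 Ser235/236 relative to propidium iodide stain; series mostly up to about 38 µM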
Method in brief: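 In MEFs grown in DMEM + 10% FBS, a 24 hrs compound exposure preceded imaging of phospho-rpS6 Ser235/236 by laser-scanning cytometry.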

[6] = Validation screen for small molecules that induce DNA re-replication in MCF 10A normal breast cells (AID 463097); note: nearly all actives have a fitted effect of over 60% in size
Method in brief: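 Following 48 hr compound incubation (37 C, 5% CO2), MCF 10A cells receive Hoechst for 40 min at 37 C. Nuclei are then scanned (excitation 405 nm, emission 500-530 nm) for total fluorescence intensity.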

[7] = target: RecQ-like DNA helicase BLM (Homo sapiens) (UniProt P54132); assay: qHTS Validation Assay for Inhibitors of Bloom's syndrome helicase (BLM) (AID 2364); note: potency is the fitted concentration of half-maximal effect
Method in brief: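 50 nM BLM preincubated 15 min at room temperature with compound in pH 8.0 Tris buffer containing 2.5 ug/ml poly(dI-dC); started with 200 nM TAMRA/BHQ-2 forked duplex and 2 mM ATP (final). Unwinding read as TAMRA fluorescence increase, two reads 2 h apart.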

[8] = target: Endonuclease 4 (Escherichia coli (strain K12)) (UniProt P0A6C1); assay: Counterscreen for APE1 Inhibitors: qHTS Assay for Inhibitors of Endonuclease IV (AID 2565)
Method in brief: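 Cleavage of a quenched abasic-site DNA duplex (50 nM, 5'-TAMRA, 3'-BHQ-2) by 2 nM enzyme is followed as fluorescence increase. Compounds are preincubated with enzyme 15 min at room temperature before substrate addition.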

[9] = target: DNA repair nuclease/redox regulator APEX1 (Homo sapiens) (UniProt P27695); assay: Confirmation qHTS Assay for Inhibitors of the Human Apurinic/apyrimidinic Endonuclease 1 (APE1) (AID 2572);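 note: fluorescence gain from purified APE1 cutting a TAMRA/BHQ-2 THF abasic duplex; nearly all actives have a fitted effect of over 30% in size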
Description: The apurinic/apyrimidinic endonuclease APE1 is the primary mammalian enzyme responsible for the removal of abasic (or AP) sites in DNA and functions centrally in the base excision DNA repair (BER) pathway. […] Thus, targeting APE1 could improve the efficacy of current treatment paradigms by promoting selective sensitization or protection of diseased and normal cells, respectively.
Inhibition of APE1 activity was screened by utilizing double-stranded short substrate containing tetrahydrofuran (THF) abasic site labeled with rhodamine-type fluorophore (TAMRA) at the 5'-end and with non-fluorescent Black Hole Quencher-2 (BHQ-2) at the opposing 3'-end. An increase in the fluorescence intensity due to incision of the abasic site by APE1 was used to measure the enzyme activity.
Assay Provider: David M. Wilson, III, National Institute on Aging, NIH
Screening Center PI: Austin, C.P.
Screening Center: NIH Chemical Genomics Center [NCGC]
1. […]
Three uL of enzyme were dispensed to 1536-well Greiner black solid bottom plates. […] The plates were immediately transferred into ViewLux High-throughput CCD imager (Perkin-Elmer) in order to measure the reaction progress in kinetic mode (three reads every 60 seconds) using 525 nm excitation and 598 nm emission fluorescence protocol. The fluorescence intensity difference between the third and the first time points was used to compute reaction progress.

[10] = target: Ferritin light chain (Equus caballus) (UniProt P02791); assay: qHTS Validation Assay for Identification of Novel General Anesthetics (AID 2323); note: series mostly up to about 77 µM
Method in brief: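 Normalized fluorescence response, scaled between free 1-AMA and 1-AMA/apoferritin complex, fitted to a four-parameter Hill equation for concentration-effect values. Binding mix: 10 uM horse-spleen apoferritin, 50% saturated 1-AMA in PBS; read 380/535 nm after 10 min.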

Measured: Potency

Chain of ATP-dependent DNA helicase Q1 (Homo sapiens) (P46063 whole entry, looked up): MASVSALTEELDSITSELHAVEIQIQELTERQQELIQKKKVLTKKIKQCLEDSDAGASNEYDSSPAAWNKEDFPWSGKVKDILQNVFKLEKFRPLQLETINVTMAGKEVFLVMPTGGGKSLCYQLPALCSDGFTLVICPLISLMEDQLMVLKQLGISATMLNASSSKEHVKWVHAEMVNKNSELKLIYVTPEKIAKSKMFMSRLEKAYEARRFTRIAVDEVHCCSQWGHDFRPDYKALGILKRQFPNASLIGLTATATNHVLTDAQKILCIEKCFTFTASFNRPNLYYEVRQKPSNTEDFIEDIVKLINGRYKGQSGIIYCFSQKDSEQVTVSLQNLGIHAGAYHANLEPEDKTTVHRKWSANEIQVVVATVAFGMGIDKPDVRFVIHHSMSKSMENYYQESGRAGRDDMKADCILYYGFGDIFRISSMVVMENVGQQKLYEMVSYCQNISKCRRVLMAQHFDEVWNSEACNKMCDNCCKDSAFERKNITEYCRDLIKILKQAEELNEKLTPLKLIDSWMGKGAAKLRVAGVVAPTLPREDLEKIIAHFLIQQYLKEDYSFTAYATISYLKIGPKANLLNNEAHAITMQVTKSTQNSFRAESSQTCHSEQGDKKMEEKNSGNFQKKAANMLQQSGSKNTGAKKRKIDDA
Chain of Ferritin light chain (Equus caballus) (P02791 2-175 limits assumed): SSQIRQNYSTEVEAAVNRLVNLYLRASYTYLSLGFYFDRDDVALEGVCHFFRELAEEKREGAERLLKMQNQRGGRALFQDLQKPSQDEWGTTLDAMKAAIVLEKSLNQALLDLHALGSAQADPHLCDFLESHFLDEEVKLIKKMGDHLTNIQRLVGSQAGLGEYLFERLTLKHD
Chain of RecQ-like DNA helicase BLM (Homo sapiens) (P54132 whole entry, looked up): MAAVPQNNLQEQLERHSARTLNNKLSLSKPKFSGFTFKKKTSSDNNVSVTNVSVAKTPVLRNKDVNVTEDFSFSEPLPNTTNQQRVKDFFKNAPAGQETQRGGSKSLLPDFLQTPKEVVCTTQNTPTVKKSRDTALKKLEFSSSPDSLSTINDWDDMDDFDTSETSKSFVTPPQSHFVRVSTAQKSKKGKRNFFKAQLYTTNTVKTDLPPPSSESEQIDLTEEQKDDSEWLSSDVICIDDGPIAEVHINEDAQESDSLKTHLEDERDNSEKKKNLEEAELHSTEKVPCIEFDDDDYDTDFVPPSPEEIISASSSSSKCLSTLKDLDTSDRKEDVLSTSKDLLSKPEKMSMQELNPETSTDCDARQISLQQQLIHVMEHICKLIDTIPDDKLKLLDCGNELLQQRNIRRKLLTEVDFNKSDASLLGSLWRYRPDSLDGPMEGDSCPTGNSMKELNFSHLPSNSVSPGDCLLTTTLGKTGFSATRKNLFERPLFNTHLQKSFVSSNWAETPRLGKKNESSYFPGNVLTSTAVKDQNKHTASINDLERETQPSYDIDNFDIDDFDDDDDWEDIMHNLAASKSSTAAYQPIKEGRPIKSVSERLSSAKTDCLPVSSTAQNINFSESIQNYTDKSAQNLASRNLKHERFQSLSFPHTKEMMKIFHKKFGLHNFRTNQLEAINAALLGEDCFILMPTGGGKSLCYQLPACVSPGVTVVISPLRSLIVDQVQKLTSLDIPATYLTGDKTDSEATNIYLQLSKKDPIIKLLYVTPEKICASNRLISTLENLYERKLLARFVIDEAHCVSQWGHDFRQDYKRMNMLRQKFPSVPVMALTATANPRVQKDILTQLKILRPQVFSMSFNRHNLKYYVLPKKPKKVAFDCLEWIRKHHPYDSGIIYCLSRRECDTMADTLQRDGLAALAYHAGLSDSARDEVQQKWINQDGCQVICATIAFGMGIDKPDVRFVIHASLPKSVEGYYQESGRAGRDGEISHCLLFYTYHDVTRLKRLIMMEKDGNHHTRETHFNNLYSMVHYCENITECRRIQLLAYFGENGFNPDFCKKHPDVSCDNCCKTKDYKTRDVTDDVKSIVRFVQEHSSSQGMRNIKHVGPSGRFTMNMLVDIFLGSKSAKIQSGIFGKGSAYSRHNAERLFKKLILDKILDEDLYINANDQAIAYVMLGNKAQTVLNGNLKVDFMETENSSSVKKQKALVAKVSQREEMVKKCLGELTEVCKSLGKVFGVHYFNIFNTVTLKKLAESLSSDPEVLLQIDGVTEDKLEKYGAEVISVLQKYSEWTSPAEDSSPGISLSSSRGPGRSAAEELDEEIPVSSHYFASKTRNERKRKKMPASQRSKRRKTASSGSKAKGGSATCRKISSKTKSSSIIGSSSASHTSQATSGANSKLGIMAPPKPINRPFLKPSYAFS
Chain of DNA repair nuclease/redox regulator APEX1 (Homo sapiens) (P27695 whole entry, looked up): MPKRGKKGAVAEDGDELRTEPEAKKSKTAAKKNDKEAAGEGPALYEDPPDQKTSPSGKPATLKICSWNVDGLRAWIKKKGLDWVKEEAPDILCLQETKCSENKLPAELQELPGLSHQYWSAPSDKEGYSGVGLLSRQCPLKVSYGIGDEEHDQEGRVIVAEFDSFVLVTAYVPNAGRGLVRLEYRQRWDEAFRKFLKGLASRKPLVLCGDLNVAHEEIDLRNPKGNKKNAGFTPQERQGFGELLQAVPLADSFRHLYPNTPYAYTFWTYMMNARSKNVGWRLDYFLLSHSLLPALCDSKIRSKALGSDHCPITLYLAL

O=C(O)CCCC[C@@H]1CCSS1
inactive: [1] | [2] | [3] | [4] | [5] | [6]

O=C1O/C(=C/Br)CCC1c1cccc2ccccc12 (stereo not drawn)
inactive: [1] | [2] | [3]

CO/N=C(\C(=O)N[C@@H]1C(=O)N2C(C(=O)O)=C(COC(C)=O)CS[C@H]12)c1csc(N)n1 (stereo in doubt)
active: [1] 10 µM
inactive: [7] | [8] | [9] | [6]

NCCCS(=O)(=O)O
inactive: [1] | [7] | [2] | [3] | [4] | [5]

CC(C)NC[C@H](O)COc1cccc2[nH]ccc12
inactive: [10] | [2] | [3] | [4] | [6]

CCCCC/C=C\CC(O)/C=C/c1cccc(CC(O)CCCCO)n1 (stereo not drawn)
inactive: [1] | [7] | [2] | [3] | [4] | [6]

CCCCCCCCCCCCCCCCCC(=O)OC(CC(=O)O)C[N+](C)(C)C (stereo not drawn)
inactive: [1] | [7] | [2] | [3] | [4] | [5]

CN(C)C(N)=NCCC[C@H](N)C(=O)O
inactive: [10] | [2] | [3] | [4] | [5] | [6]

CC[C@@H](C)[C@H]1O[C@]2(CC[C@@H]1C)C[C@@H]1C[C@@H](C/C=C(\C)[C@@H](O[C@H]3C[C@H](OC)[C@@H](O[C@H]4C[C@H](OC)[C@@H](O)[C@H](C)O4)[C@H](C)O3)[C@@H](C)/C=C/C=C3\CO[C@@H]4[C@H](O)C(C)=C[C@@H](C(=O)O1)[C@]34O)O2
inactive: [1]

C#CCN1C(C)=C(C(=O)OC)C(c2cccc([N+](=O)[O-])c2)C(C(=O)OCC)=C1C (stereo not drawn)
inactive: [1] | [2] | [3] | [4]

O=C(O)CC1CCCc2ccccc2C1O (stereo not drawn)
inactive: [10] | [2] | [3] | [4] | [6]

CC12C(=O)OC(=O)C1(C)C1CCC2O1 (stereo not drawn)
inactive: [1]

CN(C)c1nc2c(Br)c(Br)c(Br)c(Br)c2[nH]1
inactive: [1] | [2] | [3]

O=Nc1ccc2oc(=O)ccc2c1
inactive: [1]

Cc1ccc(O)c(N=Nc2ccccc2)n1
inactive: [1] | [7] | [2] | [3] | [4] | [6]

CCCCCCCCCCCCCCCC(=O)NCC(COP(=O)([O-])OCC[N+](C)(C)C)OCC (stereo not drawn)
inactive: [1] | [2] | [3] | [4] | [5]

NC(N)=NC(=O)c1nc(Cl)c(N2CCCCCC2)nc1N
inactive: [1] | [7] | [2] | [3] | [4] | [5] | [6]

C[C@@H](NC(=O)/C(C#N)=C/c1ccc(O)c(O)c1)c1ccccc1
inactive: [1] | [2] | [3] | [4]

COc1cc(OC)c(/C=C2/C(=O)Nc3ccccc32)c(OC)c1
inactive: [1] | [2] | [3] | [4] | [5]

CC1CN(S(=O)(=O)c2cccc3cnccc23)CCN1 (stereo not drawn)
inactive: [1] | [7] | [2] | [3] | [4] | [6]

CN1[C@@H](CC(=O)c2ccccc2)CCC[C@H]1C[C@H](O)c1ccccc1
inactive: [1] | [7] | [2] | [3] | [4] | [6]

NC[C@@H]1O[C@H](C23CC4CC(CC(C4)C2)C3)Cc2c1ccc(O)c2O
inactive: [1] | [7] | [3]

COC1=C(OC)C(=O)c2ccccc2C1=O
inactive: [10] | [3]

Clc1ccc(N2CCN(Cc3c[nH]c4ncccc34)CC2)cc1
inactive: [1] | [7] | [2] | [3] | [4] | [5] | [6]

COC(=O)c1c(C)[nH]c(C)c1C(=O)c1ccccc1Cc1ccccc1
inactive: [1] | [2] | [3] | [4] | [5] | [6]

N#C/C(=C\c1c[nH]c2ccccc12)C(=O)c1ccc(O)c(O)c1
inactive: [2] | [3] | [4] | [6]
active: [1] 8.91 µM | [7] 11.2 µM

CN(C)c1ccc(/C=C2\C(=O)Nc3ccccc32)cc1
inactive: [1] | [2] | [3]

CCCCCCCCCCCCCCCC(=O)OC(CC(=O)O)C[N+](C)(C)C (stereo not drawn)
inactive: [1] | [2] | [3] | [4] | [5]

Nc1ccn([C@@H]2O[C@H](CO)[C@@H](O)[C@@H]2O)c(=O)n1
inactive: [1] | [7]

Brc1c(Br)c(Br)c2n[nH]nc2c1Br
inactive: [1] | [2] | [3] | [4] | [5]

NCCCCCCCCCCN
inactive: [1] | [7] | [2] | [3] | [4] | [5] | [6]
